Growth inhibition data for 64 compounds are collected here from PubChem BioAssay AID371 (SRMLSC, 2006).

Where “and” joins values, the source holds several entries; their conditions need not be identical. Equal entries are not always repeated. Out of some 3,300 compounds screened, about 280 (8.5%) were called active. The entries come from a sample that favours actives as a whole. Values without a mark were called inactive.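 How the source made its calls: active means mean growth inhibition over the two runs of 50% or more; inactive means mean growth inhibition under 50%.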

This experiment is described as follows: A549 NSCLC cell proliferation inhibitors – ATP luminescence, human non-small cell lung line, primary screen (AID 371).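 Further: compound exposure lasted 72 h before the ATP read; 0% = untreated cell signal and 100% = no luminescence left.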 The note with it: at 10 µM, hits give high values.
Take `O=C(Cc1ccc(Cl)cc1)Nc1cccc(-c2nnc(-c3ccco3)o2)c1`: the growth inhibition is 20.9%.
With `CCN(CC)CCN1C(=O)C(=O)/C(=C(/O)c2ccc(OC)cc2)C1c1ccco1` (centres undefined), the growth inhibition is 2.24%.
With `N#CC(C(=O)Nc1ccc(Cl)c(Cl)c1)=C1Nc2ccccc2N1`, the growth inhibition is 38.8%.
For `CN1CCN(c2nc3c(c(=O)n(C)c(=O)n3C)n2Cc2cccc3ccccc23)CC1`, the growth inhibition is -7.28%.
Take `O=C1CC(c2ccco2)CC(O)=C1C=Nc1cc(Cl)ccc1O` (centres undefined): the growth inhibition is 52.3% (active).
For `CCOP(=O)(c1ccccc1)c1nc(-c2ccc(F)cc2)oc1N1CCCCC1` (centres undefined) the value was 35.1%.
Turning to `C=C1[C@@H](C)C2[C@H](Cc3ccccc3)NC(=O)[C@]23OC(=O)CC[C@H](O)CCC[C@H](C)C/C=C/[C@H]3[C@@H]1O` (some centres undefined), the growth inhibition is 61% (active).
For `COCCOC(=O)c1c(C)nc(SCC(=O)Nc2ccc(OC)cc2)c(C#N)c1-c1ccco1` the value was 5.46%; for `CCN(CC)CC(=O)Nc1c(C)cccc1C`, -1.4% and -6.03%.
Turning to `C=CC[N+](C)(C)CCCNC(=O)/C=N/O`, the growth inhibition was -6.91%.
For the compound `CC(=O)O[C@@]12CO[C@@H]1C[C@H](O)[C@@]1(C)C(=O)[C@H](O)C3=C(C)[C@@H](OC(=O)[C@H](O)[C@@H](NC(=O)OC(C)(C)C)c4ccccc4)C[C@](O)([C@@H](OC(=O)c4ccccc4)[C@H]21)C3(C)C`, the growth inhibition was 55.2% (active).
As for `C(=C\c1ccccc1)/CN1CCN(C(c2ccccc2)c2ccccc2)CC1`, the growth inhibition is 22.9%.
For `CCOc1ccc(C2=Nn3c(nnc3-c3cccnc3)SC2)cc1` the value was 22.4%; for `C=CCc1cccc(/C=N/c2ncn[nH]2)c1O`, 0.97%; for `COC(=O)CSc1nc(C)c(Oc2ccccc2)c(=O)[nH]1`, -3.23%.
Regarding `O=C(NCc1ccco1)c1ccc(=O)oc1`, the growth inhibition is -3.09%.
Consider `N#Cc1nc(-c2cccs2)oc1NCc1ccccc1`, for which the growth inhibition is 37.1%.
With `Cc1ccc2nc(NCc3ccccc3)[nH]c2c1`, the growth inhibition was 66.2% (active).
Take `Fc1ccccc1-c1nc(N2CCCCC2)c2ccccc2n1`: the growth inhibition was 47.5%.
Take `Cc1ccc2c(=O)c(CN(C)C3CCN(C)CC3)c(C)[nH]c2c1C`: the growth inhibition was 5.56%.
As for `O=C1C2ON(c3ccccc3)C(c3cccnc3)C2C(=O)N1c1ccc(Cl)c(Cl)c1` (centres undefined), the growth inhibition is 3.11%.
Take `O=C1C(=O)N(CCN2CCOCC2)C(c2ccccn2)/C1=C(/O)c1ccccc1` (centres undefined): the growth inhibition is 4.51%.
As for `Cc1ccc(S(=O)(=O)c2cc3c(=O)n4cccc(C)c4nc3n(CC3CCCO3)c2=N)cc1` (centres undefined), the growth inhibition is 7.96%.
Take `CCOP(=O)(c1ccccc1)c1nc(-c2ccccc2C)oc1N1CCCCC1` (centres undefined): the growth inhibition was 90.3% (active).
For `CCOc1ccc2nc(NC(NC(=O)CC)(C(=O)OC)C(F)(F)F)sc2c1` (centres undefined) the value was 20.7%; for `COc1ccc(-c2coc3cc(O)cc(O)c3c2=O)cc1`, 21.9%; for `Cc1nn(C)cc1/C=N/n1nnnc1N`, 3.1%.
To `COc1ccc2[nH]c3c(N4CCN(Cc5ccc6c(c5)OCO6)CC4)ncnc3c2c1` belongs 76.3% (active); to `O=C(O)CCCCCCC1C(=O)NC(=O)N1CCC(O)C1CCCCC1` (centres undefined), -11.2%.
As for `CCCOc1cc(CN2CCCCC2)cc(C(C)=O)c1`, the growth inhibition is 5.4%.
Take `COC(=O)c1[nH]c2cc(OC)ccc2c1NC(=O)CN1CCN(c2cccc(C)c2)C(C)C1` (centres undefined): the growth inhibition is 68% (active).
As for `CC1(C)CC(=O)C(CCCN2C(=O)c3ccccc3C2=O)C(=O)C1`, the growth inhibition is 0.69%.
Consider `O=c1c(C=NCCCn2ccnc2)c(-c2ccccc2)[nH]n1-c1nc2ccccc2s1`, for which the growth inhibition is 17%.
Regarding `CCCCCn1c2nc3ccccc3nc2c2c(=O)n(CC(C)C)cnc21`, the growth inhibition is -1.51%.
For `O=C(O)CC(NCc1ccco1)C(=O)OCC1CCCO1` (centres undefined) the value was 0.9%; for `N#Cc1c(N2CCOCC2)nc(N2CCCCC2)c2c1CCN(C1CCCCC1)C2`, 23.2%; for `CCOC(=O)c1[nH]c2cc3c(cc2c1NC(=O)CN1CCc2ccccc2C1)OCO3`, 12.5%.
On to `COC(=O)c1cc(Br)c(=O)n(-c2cc(C)on2)c1`, for which the growth inhibition was 5.44%.
`CCCCCCc1cc2cc(-c3nnc(-c4ccccc4O)o3)c(=O)oc2cc1O`: the growth inhibition is 95% (active).
On to `O=C1CCCN1c1ccc(S(=O)(=O)NCc2ccco2)cc1`, for which the growth inhibition is 0.41%.
As for `CC1(C)Cc2c(c(N3CCOCC3)nc3sc4c(NCc5ccco5)nnnc4c23)CS1`, the growth inhibition is 32.9%.
To `CCOC(=O)c1c(CN2CCCCC2)oc2ccc(OC)cc12` belongs 5.15%.
Consider `COc1cccc(NC(=O)C2CC(=O)n3cnnc3S2)c1` (centres undefined), for which the growth inhibition is -2.07%.
To `OCCNC1=NCCN1` belongs -1.49%; to `COC(=O)Nc1nc2ccc(C(=O)c3ccccc3)cc2[nH]1`, 55.8% (active); to `CCOc1cccc(-c2nnc3sc(C4CCCCC4)nn23)c1`, 79% (active).
Turning to `Cc1cc(C)nc(N(C#N)CN2C(=O)c3ccccc3C2=O)n1`, the growth inhibition is -0.78%.
Take `C[C@]12CC[C@@H]3c4ccc(O)cc4CC[C@H]3[C@@H]1CCC2=O`: the growth inhibition is 14.8%.
`CCCCC1CC1C(=O)Nc1ccc(OC)c(OC)c1` (centres undefined): the growth inhibition was 11%.
Consider `CC(=O)N=C(N)Sc1nc2ccccc2[nH]1`, for which the growth inhibition was 6.73%.
For `COc1ccc(CCNc2oc(COc3ccccc3)nc2C#N)cc1` the value was 31.8%; for `COCc1cc(=O)[nH]c(Nc2nc3ccccc3o2)n1`, 66.6% (active); for `CCOC(=O)COc1nc(N(C)C)nc(N(C)C)n1`, -5.85%.
For `CN1CCN(CCC(=O)N2c3ccccc3Sc3ccc(Cl)cc32)CC1` the value was 13.4%.
For `OCCNc1nc(-c2ccccc2)c2ccccc2n1` the value was -2.09%; for `CCC(C(=O)Nc1nccs1)(C(F)(F)F)C(F)(F)F`, 12.8%.
In the case of `COc1ccc(C2C(C#N)=C(C)NC3=C2C(=O)c2ccccc23)cc1` (centres undefined), the growth inhibition is 19.6%.
In the case of `COCCOCCOCCC(=O)NC1CC2CCC1(C)C2(C)C` (centres undefined), the growth inhibition is 0.85%.
In the case of `CC1(C)Cc2c(C#N)c(N3CCOCC3)nc(Cc3ccccc3)c2CO1`, the growth inhibition was 16.7%.
Turning to `COc1cc2[nH]c3c(=O)n(CCN(C(C)C)C(C)C)cnc3c2cc1OC`, the growth inhibition is 5.76%.
For `COc1ccc(N2C(=O)CC(N(Cc3ccc(S(N)(=O)=O)cc3)C(C)=O)C2=O)cc1` (centres undefined) the value was 0.97%.
Take `Cc1sc(-n2c(C)cc(/C=N/n3cnnc3)c2C)c(C#N)c1C`: the growth inhibition is 19.6%.
To `C=CCOn1c(=O)c(-c2ccc(OC)cc2)[n+]([O-])c2ccccc21` belongs 0.35%.
Consider `COc1ccc(OC)c(C2C(C#N)=C(N)Oc3cc(C)n(Cc4ccccn4)c(=O)c32)c1` (centres undefined), for which the growth inhibition is -2.3%.
